# Source: PubChem (Center for Chemical Genomics, University of Michigan)
# HIV TAR-Tat – HIV-1 TAR-Tat binding disruption; HIV-1 TAR RNA, Tat peptide displacement FRET; hits give high values; z-score (no concentration beside the values); actives 0.6% (n = 100,000); AID 1259389; active means z-score of 3 or more in at least 2 runs
# CDC25B-CDK2 inh – human CDC25B-CDK2/CyclinA binding inhibition. P30305+P24941. HTRF CDC25B-CDK2/CyclinA binding, anti-His/anti-Flag; hits give high values. z-score (concentration not given with the values). actives 0.72% (n = 94,000). AID 1259370; in the data active means z-score above about 3.2
# An asterisk follows results filed as active; / = no result shown. A selection: hits, their analogues and other compounds. The true share with any hit is near 0.9%.
SMILES,HIV TAR-Tat,CDC25B-CDK2 inh
O=C(Nc1ccc2c(c1)C(=O)c1ccccc1C2=O)c1ccc(-c2ccc(Br)cc2)o1,/,-2.28
Cc1ccc(C2CC(=O)N3CN(c4ccc(Br)cc4)CSC3=C2C#N)o1 (stereo not drawn),-1.85,7.35*
O=C1c2ccccc2-c2onc3c(N4CCCCC4)cc(NCCN4CCCC4)c1c23,0.1,-0.44
CCOc1ccccc1NC(=O)C1CC2CSCN2C12C(=O)Nc1ccccc12 (stereo not drawn),0.13,/
CCC(C(=O)NCCc1cccs1)n1nc(C)c2sc3ccccc3c2c1=O (stereo not drawn),1.5,-1.14
COc1ccc(C2OC(c3cc(C4CC4)nc4ccccc34)=NN2C(C)=O)c(OC)c1 (stereo not drawn),9.21*,/
Cc1cc(C)nc(SN=C2C=C(Cl)C(=O)C(Cl)=C2)n1,/,15.5*
CCc1cc2c3c([nH]c2cc1S(=O)(=O)Nc1ccc(Cl)cc1F)CCCC3=O,4.33*,/
CC(Sc1nnc(-c2ccco2)n1Cc1ccccc1)C(=O)O (stereo not drawn),0.47,-0.56
COc1ccc(Cl)c(Cn2c(NCCN)nc3c2c(=O)n(C)c(=O)n3C)c1,3.59*,4.59
C=Cc1c(C)/c2[n-]/c1=C\c1[n-]c(c(CC)c1C)/C=c1\[n-]c3c(c1C)C(=O)C(C(=O)[O-])C=3c1[n-]c(c(C)c1CCC(=O)[O-])\C=2.[Cu].[Na+].[Na+] (stereo not drawn),23.1*,/
CNC(=O)c1cc(=O)n(CC(=O)Nc2sc3c(c2C(=O)OC)CCC3)c2ccccc12,8.29*,/
Cc1ccccc1NC(=S)NC(NC(=O)/C=C/c1ccccc1)C(Cl)(Cl)Cl (stereo not drawn),/,0.08
CC(C)c1nnc2sc(-c3ccccc3Cl)nn12,0.48,-1.17
Cc1ccc(C(C)C)c(OCCCn2cnc3ccccc32)c1,0.92,-2.1
COc1ccc2nc(NC(=O)Cn3cccc3)sc2c1,0.42,1.52
CCOc1cc(C2CC(=O)N3CN(Cc4ccco4)CSC3=C2C#N)ccc1O (stereo not drawn),1.73,2.11
CC(=O)Nc1ccc2nc3c(=O)[nH]c(=O)[nH]c3nc2c1,1.84,8.04*
CCc1cc2c(cc3c(=O)n(CC(=O)N4CCN(C)CC4)nc(CC)n32)s1,/,-1.43
NC(C(=O)O)C1CCCCC1 (stereo not drawn),/,-0.39
CC(C)Nc1cc(N2CCN(CCO)CC2)c2noc3c2c1C(=O)c1ccccc1-3,9.49*,0.08
COc1cccc2c1c(NC(=O)c1cc(C)oc1C)nn2C,/,-1.11
COCCn1c(C)cc(C(=O)C(=O)Nc2nnc(-c3ccco3)s2)c1C,30.8*,-1.56
CCCc1nnc(SCc2cc(=O)c3c(C)ccc(C)c3[nH]2)n1C,0.43,/
COc1cc(NC(=O)CCS(=O)(=O)c2ccc3c(c2)CC(=O)N3C)cc(OC)c1,0.14,/
SMILES,HIV TAR-Tat,CDC25B-CDK2 inh
CC(C)N(C(=S)Nc1ccc2nc3c4ccccc4c4ccccc4c3nc2c1)C(C)C,/,10.1*
Cc1ncc(CCCCN(C)C)c2c1[nH]c1ccccc12,3.66,1.14
CCCCC(CC)C(=O)n1nc(-c2ccc(C)cc2)nc1N (stereo not drawn),1.46,-0.06
O=C(Nc1ccc2nc3c4ccccc4c4ccccc4c3nc2c1)N(CCO)c1ccccc1,/,-1.99
CN1CCN(CCNC(=O)C2CCCN(S(=O)(=O)c3ccc4c(ccn4C)c3)C2)CC1 (stereo not drawn),1.09,/
CCC(C(=O)Nc1ccc(Br)c(C)c1)n1c2ccccc2c2nc(=O)cc(C)n21 (stereo not drawn),-1.47,-0.55
COc1cccc(OCCSc2nc3ccccc3n2CC(=O)NC2CC2)c1,-0.24,-1.41
CN1C(=O)C2CCCCN2c2ccc(C(=O)N3CCC(C(N)=O)CC3)cc21 (stereo not drawn),1.14,/
CC(=O)N1CCOc2ccc(S(=O)(=O)NCC3CCC(C(=O)N4CCCC4)CC3)cc21 (stereo not drawn),-0.58,/
COc1ccc2c(c1)[C@@H]1C=CC[C@@H]1[C@H](c1ccc(C(=O)O)cc1)N2,14.3*,4.24
N#CC1=C2SCN(Cc3ccccc3)CN2C(=O)CC1c1ccc2c(c1)OCO2 (stereo not drawn),0.95,4.01*
O=C(Nc1ccc(Br)cc1)N1CCN(Cc2ccc3nccnc3c2)CC1,-1.12,/
O=C(O)/C=C/C(=O)Nc1ccc(C(F)(F)F)cc1NC(=O)/C=C/C(=O)O,/,-0.58
CCOc1cc(C2CC(=O)Nc3nc(SCc4ccccc4C)[nH]c(=O)c32)ccc1O (stereo not drawn),1.76,-0.18
Cc1cc(N2C(=O)CCS2(=O)=O)cc(C)c1S(=O)(=O)N1CCc2ccccc2C1,-0.41,-0.76
COc1ccc(C2CC(c3ccccc3)=NN2c2nc(C)cs2)cc1 (stereo not drawn),-0.17,1.77
CC(C)c1ccc(-c2c(NCc3ccc(N(C)C)cc3)c(=O)c2=O)cc1,0.38,/
CCCNC(=S)Nc1ccc2nc3c4ccccc4c4ccccc4c3nc2c1,/,11.3*
COc1ccc(Nc2c3c(nc4ncnn24)CCCC3)cc1Cl,0.7,/
Cc1nc(-n2cccc2)sc1C(=O)NC1CCCCC1,1.44,-1.61
C=CCN[C@H]1CS(=O)(=O)C[C@@H]1S(=O)(=O)c1ccc(Cl)cc1,0.44,-0.14
CCOc1ccc(N(C)S(=O)(=O)c2cc3[nH]c4c(c3cc2C)C(=O)CC(C)(C)C4)cc1,-1.34,/
Cc1sc2c(c1C)CSC(C(=O)NCCN1CCCC1)=C2,6.31*,/
O=C(O)c1cc(-c2cc(C(=O)O)c3ccccc3n2)nc2ccccc12,1.12,1.55
Cc1cccc(Nc2nc(C)nc3c2CCC3)c1,2.37,-1.11
SMILES,HIV TAR-Tat,CDC25B-CDK2 inh
Cc1cccc(C2C(C#N)=C3N=C(N)c4ccccc4N3C3=C2C(=O)CCC3)c1 (stereo not drawn),1.04,-1.55
COC(=O)c1sccc1NC(=O)c1cccs1,/,6.69*
CCc1ccc(S(=O)(=O)Nc2cc3c4c(oc3c3ccccc23)CCCC4=O)cc1,/,18*
Cn1c(CSc2ccccc2)n[nH]c1=S,/,-0.72
Nc1cc(-c2cccc(Cl)c2)[nH]n1,0.35,0.17
O=C(Nc1ccc(F)cc1)c1ncoc1-c1cccs1,0.6,/
CC1=C(c2ccc(C)c(C)c2)S(=O)(=O)NC1=NCc1cccnc1,0.33,0.32
COCCNC(=O)CCc1nc2sc3c(c2c(=O)[nH]1)CCCCC3,0.44,/
N/C(=N\O)c1c(-c2ccccc2)cc(-c2ccc(F)cc2)[nH]c1=O,/,11*
NC(=O)c1cccc2c1NC(C(=O)O)C1CC=CC21 (stereo not drawn),27.2*,0.33
COc1ccccc1C1CC(=O)N2CN(C3CCCCC3)CSC2=C1C#N (stereo not drawn),-0.27,2.51
O=C(NCCC1=CCCCC1)c1nnc(-c2ccc3c(c2)OCO3)o1,3.72,-1.15
Cc1cc(NC2CCCCC2)n2nc(C)c(-c3ccc(F)cc3)c2n1,-0.66,-1.06
O=C1c2ccccc2-c2c1cccc2C(=O)N1CCOCC1,-0.31,17.4*
CCC(C)NC(=O)c1ccc2c(c1)N=C(C)c1cc(C)ccc1S2 (stereo not drawn),5.86*,-1.87
O=C(Nc1ccc2c(c1)OCO2)c1ccc(Cn2nc(N3CCN(c4ccccc4)CC3)ccc2=O)o1,17.1*,/
Cc1cc2c(n1-c1ccc(C(=O)O)cc1)CCCC2,1.28,-0.92
CCOc1ccc2ncc(S(=O)(=O)c3ccccc3)c(N3CCCCC3)c2c1,-0.35,-0.61
Cc1ccccc1-c1noc(CSc2nnc(-c3ccccc3)n2C)n1,-1.96,-1.48
